Measured values taken from PubChem BioAssay AID720566 (Broad Institute, 2013).
Measured potencies and affinities stand elsewhere.

Target: Protein disulfide-isomerase A6 (Homo sapiens) (UniProt Q15084)
Test: inhibitors of ERp5-mediated insulin aggregation, dose response, biochemical, turbidity, absorbance 650 nm, cherry-picked samples (AID 720566)
Conditions: Recombinant ERp5 insulin aggregation; series mostly up to 35 µM; activity change, negative = inhibition: at the top concentration;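 active means in all runs, an absorbance decrease of 25% or more of the average positive control decrease; inconclusive means runs conflict, with both active and inactive results; inactive means all runs inactive, opposite-direction effects included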

Chain of Protein disulfide-isomerase A6 (Homo sapiens) (Q15084 whole entry, looked up): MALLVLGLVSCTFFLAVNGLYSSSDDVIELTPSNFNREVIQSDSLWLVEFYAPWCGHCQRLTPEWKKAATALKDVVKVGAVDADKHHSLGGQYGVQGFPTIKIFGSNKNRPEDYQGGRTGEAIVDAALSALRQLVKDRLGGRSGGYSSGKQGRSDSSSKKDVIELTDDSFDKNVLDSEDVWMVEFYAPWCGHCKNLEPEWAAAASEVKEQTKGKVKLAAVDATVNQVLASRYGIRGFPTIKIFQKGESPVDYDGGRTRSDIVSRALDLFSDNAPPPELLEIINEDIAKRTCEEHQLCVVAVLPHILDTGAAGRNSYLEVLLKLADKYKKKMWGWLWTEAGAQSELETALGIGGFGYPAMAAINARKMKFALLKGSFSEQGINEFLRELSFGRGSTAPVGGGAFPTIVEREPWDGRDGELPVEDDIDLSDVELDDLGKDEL

Activity change, negative = inhibition, inactive:
CN1C(=O)c2cc(NC(=O)C3CCCCC3)ccc2OC[C@@H]2O[C@@H](CC(=O)NC3CCCC3)CC[C@H]21 2.02%, C[C@@H]1CN([C@H](C)CO)C(=O)Cc2cc(NC(=O)Nc3cccc4ccccc34)ccc2O[C@@H]1CN(C)C(=O)Nc1cccc2ccccc12 11.3%, COc1ccc2c3c([nH]c2c1)[C@@H](CO)N(Cc1nccs1)CC31CN(C(=O)C2CCCC2)C1 3.38%
